About 83,000 compounds went through this panel and 20% of them were active in at least one assay; those are over-represented in the sample as a whole.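 Values shown are percent growth following 48 h exposure of cells in 96-well plates to a single concentration of compound; below 10 was considered active.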 Values without a mark were called inactive. The source made the active and inactive calls.

From PubChem BioAssay (NCI) come the findings set out here.

For the test, the system named is MOLT-4 leukemia. Briefly: NCI-60 one-dose screen, 48 h (100 = growth as untreated, 0 = no growth, -100 = all killed). Conditions: 10 µM unless noted.
As for `COc1ccccc1-c1nc2ccc3[nH]ncc3c2c2c1CCCC2`, the growth was 42.6%. As for `O=c1ccc2nc(-c3ccccc3)nn(-c3ccccn3)c-2c1`, the growth is -10.6% (active). With `Nc1ncc(-c2ccc3ncnc(N4CCc5cc(F)c(Cl)cc54)c3c2)cc1C=O` the figure was 2.46% (active).

With `C#Cc1ccc(NC(=O)Cc2ccc(/C=C/C(=O)c3nccn3C)cc2)cc1`, the growth is 40.8%. With `CCCCN(CCC#N)C(N)=O` the figure was 107%; with `COc1ccc(-c2cn(Cc3ccc4c(Br)cc(Br)c(O)c4n3)nn2)cc1`, 87%. In the case of `CCc1ccc(Cc2cnc(NC(=O)c3cc(C)oc3C)s2)cc1` it was 29.2%; in that of `COc1cc(/C=C/c2cc(/C=C/c3ccc(O)c(OC)c3)n(C(=O)Nc3ccc(C)cc3C)n2)ccc1O`, -20.7% (active). With `Clc1nc(N2CCC[N+]3(CC2)CC[N+]2(CCCNCC2)CC3)nc(N2CCC[N+]3(CC2)CC[N+]2(CCCNCC2)CC3)n1` (centres undefined) the figure was 92.3%; with `O=S(=O)(Nc1ccc(Br)cc1)c1ccc(-c2cnc(C3CC3)o2)cc1`, 15.8%; with `O=C1N/C(=N/N=C(c2ccccc2)c2ccccc2)S/C1=C\c1ccc(Br)cc1`, 106%. As to `COc1cc(OCc2cccc(-c3ccc4c(c3)OCCO4)c2C)cc(OC)c1C=O`, the growth was 56.4%.

Regarding `COC(=O)c1c(C)nc(C)c2c1C(=O)C(Br)=C(NCCCCO)C2=O`, the growth was 79.5%. For `COc1ccc(CNc2c3ccccc3nc3ccccc23)cc1OC`, the growth is 10.6%. With `COc1cc(/C=C/C(=O)c2ccc(-n3cc(CN4CCN(c5cc6c(cc5F)c(=O)c(C(=O)O)cn6C5CC5)CC4)nn3)cc2)cc(OC)c1OC`, the growth was 80.4%.

As for `CCCCCC(C)(O)C(C(=O)O)c1ccccc1` (centres undefined), the growth was 112%. In the case of `C[C@@H]1N=C(c2ccc(Cl)cc2Cl)Nc2nc3ccccn3c2C1=O` it was 50.4%; in that of `O=C(Nc1ccccc1)Nc1ccccc1CNc1nc(Nc2ccc(OCCN3CCCC3)cc2)ncc1Cl`, 37.9%.

For the compound `COc1ccc(S(=O)(=O)N(C)c2oc(-c3ccc(Cl)cc3)nc2C#N)cc1`, the growth was 59.4%.

In the case of `COc1cccc(C(=O)Nc2cccc(NC(=O)c3ccccn3)c2)c1`, the growth was 88.6%. In the case of `CS(=O)(=O)c1ccc(/C(=N/NC(N)=S)c2ccc(F)cc2)cc1` it was 103%; in that of `CSc1nc(N)c2c(n1)NC(c1ccccc1)C1CCc3ccccc3C1=N2` (centres undefined), 27.9%. With `COc1cccc(CNc2nnc(C)c(C)n2)c1O` the figure was 109%; with `COc1ccc(NC(=O)CSc2oc(-c3ccccc3)nc2S(=O)(=O)c2ccc(Cl)cc2)c(OC)c1`, 73%; with `O=C(c1ccc(F)cc1)C1CCN(CCn2c(=O)[nH]c3ccccc3c2=O)CC1`, 95.5%.

Take `CC(=O)OCC(=O)O[C@@H]1C[C@]2(C(C)C)O[C@@]1(C)[C@@H]1CC[C@@H](C)[C@H]1[C@@H]2OC(=O)/C=C/c1ccccc1`: the growth is 74.5%.

Take `O=C(Nc1ncc(Cc2ccccc2)s1)c1cc(-c2ccccc2)nc2ccccc12`: the growth was 95.6%. In the case of `O=c1cc(-c2nccc3c2[nH]c2ccccc23)c2cc(Cl)ccc2o1` it was 44.3%; in that of `O=C(CN1C(=O)NC2NC(=O)NC21)N/N=C/c1cccc([N+](=O)[O-])c1` (centres undefined), 106%; in that of `CCCCCCCCCCCCCC[n+]1ccc2c(C)c3c(c(C)c2c1)c1cc(O)ccc1n3CC`, -44.5% (active).

Consider `C=C(C)[C@@H]1CCC[C@]2(C(=O)OC)CC[C@]3(C)[C@@H](CC[C@@H]4[C@@]5(C)CCCNC(C)(C)[C@@H]5CC[C@]43C)[C@@H]12`, for which the growth is 76.9%. In the case of `COc1cc2c(cc1-c1c(C)noc1C)ncc1nc(C3CCOCC3)n(C3CCC(OC(F)F)CC3)c12` (centres undefined) it was 68.6%; in that of `O=C1CCC(C(=O)N/N=C/c2ccc([N+](=O)[O-])cc2)N1` (centres undefined), 102%; in that of `COc1cc(C(=O)/C=C/c2c(-c3cccs3)nc3sc(C)cn23)cc(OC)c1OC`, -2.47% (active).

Take `O=C(NS(=O)(=O)c1ccccc1)n1cc(-c2ccncc2)c(-c2cc(O)cc(Cl)c2)n1`: the growth is 79.3%. With `COC(CCP(=O)(c1ccccc1)c1ccccc1)(C(=O)c1ccccc1)c1ccccc1` (centres undefined) the figure was 18.3%.

As to `Cn1nc(-c2ccc(Cl)cc2)nc2c(=O)n(C)c(=O)nc1-2`, the growth is -47.3% (active). With `CC1(C)CCC[C@]23C(=O)O[C@](O)(C(=O)C4=C[C@@](C)(/C=C/CCCc5ccc6ccc7cccc8ccc5c6c78)CC[C@@]42O)[C@@H]13` the figure was 9.46% (active); with `COc1ccc(C2=C/C(=C\c3ccccc3O)C(=O)N2Cc2ccccc2)cc1`, 66.8%.
